{"source": "PubChem BioAssay AID686979", "about": "(National Center for Advancing Translational Sciences (NCATS), 2013)", "note": "The campaign covered roughly 420,000 compounds. About 50,000 (12%) were called active. About 26% were inconclusive and are not listed. The call rests on the fitted dose curve; in most records, active means well fitted inhibition curve with a large enough effect; inconclusive means small, poorly fitted or top-dose-only effect; inactive means flat fitted curve, though single readings scatter. Shown is part of a subset that was picked to be rich in actives. On the % scale 0 is the no-effect control and ±100 the full control effect; potency means the concentration at half of the fitted maximal effect.", "data": [{"test": "qHTS for Inhibitors of human tyrosyl-DNA phosphodiesterase 1 (TDP1): qHTS in cells in presence of CPT; further: nearly all actives have a fitted effect of over 55% in size", "details": "chicken DT40 Tdp1-/-;hTDP1 cells + 20 nM CPT, ATP luminescence, 48 h; series mostly up to 46.2 µM; activity change, negative = growth inhibition: at the top concentration", "summary_of_the_method": "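Chicken DT40 Tdp1-/- cells stably complemented with human TDP1 were seeded at 400 cells/well in medium containing 20 nM camptothecin, exposed to pin-transferred compounds, and grown at 37 °C for at least 48 hr. Viability was read as ATP luminescence.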", "values": [{"smiles": "O=C(NNC(=O)C1CCC1)c1ccccc1", "activity change, negative = growth inhibition": "0.324% (inactive)"}, {"smiles": "O=C1C(Cl)=C(N2CCOCC2)C(=O)N1c1ccccc1", "activity change, negative = growth inhibition": "-20.8% (inactive)"}, {"smiles": "NC(=O)NC(=O)C(OC(=O)CCNS(=O)(=O)c1ccccc1)c1ccccc1", "note": "(configuration not stated)", "activity change, negative = growth inhibition": "1.03% (inactive)"}, {"smiles": "CCCC/C=C/c1cccc2nncn12", "activity change, negative = growth inhibition": "-26.4% (inactive)"}, {"smiles": "Cc1ccccc1N/N=C/c1ccc(N2CCOCC2)cc1", "activity change, negative = growth inhibition": "-18.7% (inactive)"}, {"smiles": "CC1CC(C)CN(CCCNC(=O)Cn2ncc3c([nH]c4ccccc43)c2=O)C1", "note": "(configuration not stated)", "activity change, negative = growth inhibition": "0.742% (inactive)"}, {"smiles": "CCCc1nc(SCC(=O)N2CCCC2)c2c(=O)n(C)c(=O)n(C)c2n1", "activity change, negative = growth inhibition": "-6.82% (inactive)"}, {"smiles": "Nc1ncnc2c1ncn2[C@@H]1O[C@H](CNC(=O)[C@H](N)Cc2cccnc2)[C@@H](O)[C@H]1O", "activity change, negative = growth inhibition": "0.794% (inactive)"}, {"smiles": "Cn1c(SCc2ccc(F)cc2)nnc1-c1ccncc1", "activity change, negative = growth inhibition": "-10.9% (inactive)"}, {"smiles": "COc1cc(OC)cc(C(=O)Nc2ccc3nc(Nc4cccc(C(F)(F)F)c4)cc(C)c3c2)c1", "Potency": "9.2 µM (active)"}, {"smiles": "COc1ccc(-c2nc3sc(CCNC(=O)C(C)(C)C)c(C)n3n2)cc1", "Potency": "29.1 µM (active)"}, {"smiles": "Cc1ccc(NC(=O)CN(C)C(=O)c2ccc(Br)o2)cc1", "Potency": "inactive"}, {"smiles": "CC(=O)c1ccc(N2CCN(S(=O)(=O)c3ccc4c(c3)CC(=O)N4C)CC2)cc1", "activity change, negative = growth inhibition": "-14.5% (inactive)"}, {"smiles": "COc1ccc(-n2c(C)cc(C(=O)CN3C(=O)NC4(CCc5ccccc54)C3=O)c2C)cc1", "note": "(configuration not stated)", "Potency": "14.6 µM (active)"}, {"smiles": "CCOc1ccc(CNC(=O)c2ccc3nc(CC)c(CC)nc3c2)cc1OC", "activity change, negative = growth inhibition": "-29.6% (inactive)"}, {"smiles": "CCOC(=O)Nc1ccc(NC(=O)OCC)cc1", "activity change, negative = growth inhibition": "-20.3% (inactive)"}, {"smiles": "Cc1ncc([N+](=O)[O-])n1CCOC(=O)c1ccc(Br)cc1", "Potency": "inactive"}, {"smiles": "CC(=O)N1CCOc2ccc(S(=O)(=O)N3CCC(C(=O)Nc4ccccc4F)CC3)cc21", "activity change, negative = growth inhibition": "-1.73% (inactive)"}, {"smiles": "CCS(=O)(=O)N1CCC(C(=O)N2CCN(c3ccccc3)CC2)CC1", "activity change, negative = growth inhibition": "-9.24% (inactive)"}, {"smiles": "Cc1cccc(C)c1NC(=O)c1ccc(CN2CCc3ccccc3C2)cc1", "Potency": "20.6 µM (active)"}, {"smiles": "O=C(Cc1c[nH]c2ccccc12)N/N=C/c1cccc(F)c1", "activity change, negative = growth inhibition": "-2.53% (inactive)"}, {"smiles": "Cc1ccc2c(c1)N(CCCC(=O)NCc1cccnc1)C(=O)CO2", "activity change, negative = growth inhibition": "13.5% (inactive)"}, {"smiles": "COc1cc2c(C(=O)O)c(C)n(C)c2c2ccccc12", "activity change, negative = growth inhibition": "-17.2% (inactive)"}, {"smiles": "C/C(CCc1ccccc1)=N\\NC(=O)c1ccc(CN2CCOCC2)cc1", "activity change, negative = growth inhibition": "-2.29% (inactive)"}, {"smiles": "O=C(CSCc1c(Cl)cccc1Cl)NN1C(=O)c2ccccc2C1=O", "activity change, negative = growth inhibition": "-19.9% (inactive)"}, {"smiles": "Cc1nc(CC(=O)NNS(=O)(=O)c2ccc(F)c(Cl)c2)cs1", "activity change, negative = growth inhibition": "1.93% (inactive)"}, {"smiles": "Cc1ccc(Cn2c(C)c3cnn(CC(=O)NCCN4CCOCC4)c(=O)c3c2C)cc1", "activity change, negative = growth inhibition": "-2.81% (inactive)"}, {"smiles": "COc1cccc(NC(=O)CSc2cc(=O)n(C)c3ccc(Cl)cc23)c1", "Potency": "23.1 µM (active)"}, {"smiles": "CCc1nc(SCC(=O)Nc2ccccc2OC)n[nH]1", "activity change, negative = growth inhibition": "0.57% (inactive)"}, {"smiles": "Cc1ccccc1CNC(=O)Cn1c(C)c2cnn(-c3ccccc3)c(=O)c2c1C", "activity change, negative = growth inhibition": "-0.956% (inactive)"}, {"smiles": "CCOC(=O)CNC(=O)CSc1ncccc1-c1nc2ccccc2[nH]1", "activity change, negative = growth inhibition": "10.4% (inactive)"}, {"smiles": "Cc1ccc(C)n1NC(=O)c1ccc([N+](=O)[O-])cc1", "activity change, negative = growth inhibition": "14.1% (inactive)"}, {"smiles": "COc1cccc(CN(C)C(=O)CC[C@H]2O[C@@H](n3cnc4c(NC(=O)c5ccccc5)ncnc43)[C@H](O)[C@@H]2O)c1", "activity change, negative = growth inhibition": "-19.3% (inactive)"}, {"smiles": "O=C1c2ccccc2C(=O)N1c1ccc(S(=O)(=O)N2CCOCC2)c2ccccc12", "activity change, negative = growth inhibition": "-5.84% (inactive)"}, {"smiles": "Cc1[nH]c(=O)c(C(=O)/C=C/c2ccccc2)c2c1CCCC2", "Potency": "5.8 µM (active)"}, {"smiles": "Cc1cc(C)n(-c2ccc3nncn3n2)n1", "activity change, negative = growth inhibition": "9.29% (inactive)"}, {"smiles": "Cn1c(=O)c(=O)n(C)c2cc(NC(=O)c3ccccc3Br)ccc21", "activity change, negative = growth inhibition": "3.19% (inactive)"}, {"smiles": "CC1(C)c2[nH]c3ccccc3c2C[C@H]2C(=O)N(N)CC(=O)N21", "activity change, negative = growth inhibition": "30.9% (inactive)"}, {"smiles": "CCOc1ccccc1-n1c(SCC(=O)NCc2ccco2)nnc1-c1ccncc1", "activity change, negative = growth inhibition": "-3.89% (inactive)"}, {"smiles": "CCOC(=O)C1CCN(Cc2nnc(-c3cccc(Br)c3)o2)CC1", "activity change, negative = growth inhibition": "-15.7% (inactive)"}, {"smiles": "CCC(C)NC(=O)C1c2ccccc2Oc2ccccc21", "note": "(configuration not stated)", "activity change, negative = growth inhibition": "-14.2% (inactive)"}, {"smiles": "O=C(CSc1nnc(SCc2ccc(F)cc2)s1)Nc1ccc(C(=O)O)cc1", "activity change, negative = growth inhibition": "-15.4% (inactive)"}, {"smiles": "CN(C)C(=O)CCc1ccc2c3c([nH]c2c1)[C@]1(CCc2ccccc2)[C@@H](C(=O)N2CCCCC2)C[C@H](CC(=O)NCCC2=CCCCC2)C(=O)N1CC3", "Potency": "8.2 µM (active)"}, {"smiles": "Cn1c(C(=O)NCCc2ccsc2)cc2c(=O)n(C)c3ccccc3c21", "Potency": "18.4 µM (active)"}, {"smiles": "CCOc1c(Br)cc(/C=C2\\C(=O)N(CCC#N)N=C2C)cc1OC", "Potency": "20.6 µM (active)"}, {"smiles": "CCCc1[nH]nc2c1C(c1ccc(Br)s1)C(C#N)=C(N)O2", "note": "(configuration not stated)", "Potency": "6.51 µM (active)"}, {"smiles": "CN(CCO)S(=O)(=O)c1ccc2c(c1)C(=O)c1cc(S(=O)(=O)N(C)CCO)ccc1-2", "activity change, negative = growth inhibition": "3% (inactive)"}, {"smiles": "COc1ccccc1C1=CC(=O)C[C@H](c2ccc(F)cc2)C1", "activity change, negative = growth inhibition": "-29.5% (inactive)"}, {"smiles": "Cc1cc(NC(=O)CSc2ncc(C(F)(F)F)cc2Cl)no1", "activity change, negative = growth inhibition": "2.58% (inactive)"}, {"smiles": "O=C(Nc1ccncc1)c1ccc(Cl)c([N+](=O)[O-])c1", "Potency": "11.6 µM (active)"}, {"smiles": "O=C(O)CC/C(=C\\c1cc2c(cc1Br)OCO2)c1nc2ccccc2s1", "activity change, negative = growth inhibition": "3.75% (inactive)"}, {"smiles": "O=C(COc1ccccc1)Nc1ccc(C(=O)N2CCCC2)cc1", "activity change, negative = growth inhibition": "1.05% (inactive)"}, {"smiles": "COc1ccc(N(C(=O)c2cccnc2)S(=O)(=O)c2ccc(OC)c(OC)c2)cc1", "activity change, negative = growth inhibition": "-24.6% (inactive)"}, {"smiles": "CN(C)S(=O)(=O)c1ccc(Cl)c(NC(=O)COC(=O)CC(NC(N)=O)c2ccc(Cl)cc2)c1", "note": "(configuration not stated)", "activity change, negative = growth inhibition": "-19.7% (inactive)"}, {"smiles": "CN(CC(=O)NCCc1ccccc1)S(=O)(=O)c1cnc[nH]1", "activity change, negative = growth inhibition": "-3.81% (inactive)"}, {"smiles": "COc1cc(NC(=O)NCC2CCN(Cc3ccc(C)cc3)CC2)cc(OC)c1OC", "activity change, negative = growth inhibition": "-8.33% (inactive)"}, {"smiles": "O=C(Nc1ccc2c(c1)[C@@H]1C[C@@H](CC(=O)N3CCCCC3)O[C@@H](CO)[C@@H]1O2)NC1CCCCC1", "activity change, negative = growth inhibition": "-8.78% (inactive)"}, {"smiles": "O=C1CCC(C(=O)OCC(=O)Nc2ccc(OC(F)F)cc2)=NN1", "activity change, negative = growth inhibition": "3.87% (inactive)"}, {"smiles": "O=C(N1CCCC1)C12CC3CC(C1)CC(C(=O)N1CCCC1)(C3)C2", "activity change, negative = growth inhibition": "0.242% (inactive)"}, {"smiles": "O=C(NC1=CC(=O)c2ccccc2C1=O)c1ccccc1", "Potency": "0.651 µM (active)"}, {"smiles": "CCCCSc1nc2ccccc2[nH]1", "activity change, negative = growth inhibition": "-15.7% (inactive)"}, {"smiles": "CCOCc1nnc(NC(=O)CCC2CCCCC2)s1", "activity change, negative = growth inhibition": "-7.37% (inactive)"}]}]}
